Results filed as inconclusive are left out. Values without a mark were called inactive. Activity calls are given as the source filed them. The call rests on the fitted dose curve; in most records, active means well fitted inhibition curve with a large enough effect; inconclusive means small, poorly fitted or top-dose-only effect; inactive means flat fitted curve, though single readings scatter.
tested on: NIH3T3; assay: Cytotoxic Profiling of Annotated Libraries Using Quantitative High-Throughput Screening (AID 1296008); settings: Five cell lines viability, CellTiter-Glo ATP luminescence, 48-72 h; max response: active compounds read low; on max response: on the % scale 0 is the no-effect control and ±100 the full control effect
Outline: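 Compounds were pin-transferred onto cells and incubated 48 or 72 hr at 37 degree Celsius, 95% humidity. CellTiter-Glo was added, plates sat 10 min at room temperature, then ATP-coupled luminescence was imaged as the viability read-out.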
Further: nearly all actives have a fitted effect of over 60% in size.

SMILES	outcome	max response [%]
COc1cc2nc(N3CCN(C(=O)COc4c(OC)cccc4C(C)C)CC3)nc(N)c2cc1OC	inactive	
CC(=O)C=C=C1C(C)(C)CC(O)CC1(C)O[C@@H]1O[C@H](CO[C@H]2OC[C@](O)(CO)[C@H]2O)[C@@H](O)[C@H](O)[C@H]1O (stereo partly specified)		1.53
Cc1cc(C)c(-n2cc(C)c3c(Cl)nc(C)nc32)c(C)c1		-6
O=[N+]([O-])c1ccc(Oc2ccc3c(c2)CCC(c2ccccc2)O3)nc1 (stereo unspecified)		-17
CC1(C)CC[C@]2(C(=O)O)[C@H](O)C[C@]3(C)C(=CCC4[C@@]5(C)CC[C@H](O[C@@H]6O[C@H](CO[C@@H]7OC[C@H](O)[C@H](O)[C@H]7O[C@@H]7OC[C@H](O)[C@H](O)[C@H]7O)[C@@H](O)[C@H](O)[C@H]6O)C(C)(C)C5CC[C@]43C)[C@@H]2C1 (stereo partly specified)		-3.93

tested on: HACAT; assay: qHTS assay to identify novel small-molecules to repurpose for Merkel cell carcinoma treatment (AID 1296009); settings: MCC and control cell lines, CellTiter-Glo viability, 72 h; at 44.8 µM (top of the series) unless noted
Outline: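 Cells exposed to NPC (8-point) and MIPE (11-point) compound dilutions for 72 hr at 37 degree celsius; viability read by CellTiter-Glo luminescence, normalized to no-cell and DMSO in-plate controls.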

SMILES	outcome
COc1ccc(-c2cnc3c(-c4cccc5ncccc45)cnn3c2)cc1	inactive
C/C=C(\C)C(=O)OC1C[C@@]2(COC(C)=O)O[C@H]2/C=C\[C@@]2(C)O[C@@H]2[C@H]2OC(=O)C(COC(C)=O)=C12 (stereo partly specified)	inactive [at 17.4 µM]
COc1ccc(NC(=O)c2ccc(-c3ccc(C(=N)N)cc3C)cc2)cc1N1CCN(C)CC1	inactive
C=C1CCCC2(C)CCC(C(C)(C)OC3OC(C)C(O)C(O)C3OC(=O)/C(C)=C\C)CC12 (stereo unspecified)	inactive [at 17.4 µM]
C=C(CCC1C(C)(O)CCC2C(C)(C)C(O)CCC12C)C(O)CO (stereo unspecified)	inactive
O=C(Nc1ccccc1C(=O)Nc1ccc(CCO)cc1)c1ccc([N+](=O)[O-])cc1	inactive
O=C([C@@H](Cc1cccc(C(F)(F)F)c1)NS(=O)(=O)c1cc(F)c2c(c1)CCNC2)N1CCCC1	inactive
COC(=O)c1ccc2c(c1)[nH]c1ncnc(NCCCN3CCCCC3)c12	inactive
CC[C@H](C)/C=C(C)/C=C/C1=CC2=C(Cl)C(=O)[C@](C)(O)[C@H](OC(C)=O)[C@H]2CO1	inactive
O=C(Nc1ccc(N(Cc2ccsc2)C(=O)Cn2nnc3ccccc32)cc1)C1CC1	inactive
C/C=C(/C)C(=O)OC1C=C2C3C(C)C(C)C(OC(=O)C(C)C(C)O)CC3(C)CCC2(C)C2(C)CC(OC(C)=O)C3C(C)(C)C(O)C(=O)CC3(C)C12 (stereo unspecified)	inactive [at 17.4 µM]
CC(=O)NC[C@H]1CN(c2ccc(N3CCSCC3)c(F)c2)C(=O)O1	inactive
Cc1ccc(OC[C@H](O)[C@H](C)NC(C)C)c2c1CCC2	inactive
O=C(NCC1CCN(Cc2cccc(Cl)c2)CC1)[C@@H]1CCCN(c2ncnc3c2nc2n3CCCC2)C1	inactive
CNCCC(c1cccs1)c1ccc(O)c2ccccc12 (stereo unspecified)	inactive
CCC/C=C/C(=O)O[C@H]1CC(C)(C)CC2[C@@]13[C@H](O)C[C@]1(C)[C@@]2(CCC2[C@@]4(C)CC[C@H](O[C@@H]5O[C@H](C(=O)O)[C@@H](O)[C@H](O[C@@H]6O[C@H](CO)[C@H](O)[C@H](O)[C@H]6O[C@@H]6O[C@@H](C)[C@H](O)[C@@H](O)[C@H]6O[C@@H]6OC[C@](O)(CO)[C@H]6O)[C@H]5O[C@@H]5O[C@H](CO)[C@H](O)[C@H](O)[C@H]5O)C(C)(C)C4CC[C@]21C)O[C@H]3O (stereo partly specified)	inactive [at 9.27 µM]
C=C1CC2OC(=O)C(=C)C2C(O)/C=C(\C)CCC1O (stereo unspecified)	inactive
C[C@@H](NC(=O)c1ccc(C#Cc2cccc(F)c2)cn1)C(C)(C)O	inactive
CN(C)CCOc1cc(NS(=O)(=O)c2c(Cl)cc(C(F)(F)F)cc2Cl)ccc1Cl	inactive
CC(=O)O[C@@H]1CC[C@@]2(C)[C@H](CC[C@@H]3[C@@H]2C[C@H](OC(C)=O)[C@]2(C)[C@@H](C(C)=O)CC[C@@H]32)C1	inactive
CC1=C2C[C@@]3(C)C(CCC[C@@H]3C)C(O)C2OC1=O (stereo partly specified)	inactive
CNCCCC1(c2ccccc2)OC(C)(C)c2ccccc21 (stereo unspecified)	inactive
O=S1(=O)CCN(Cc2cc(NCC3CCOCC3)c3[nH]c(-c4ccccc4)cc3c2)CC1	inactive
CCCNCCc1ccc(NS(=O)(=O)c2ccc(OC(F)(F)F)cc2)cc1	inactive
CC(=O)OCC(=O)[C@@]12O[C@@H]1C[C@H]1[C@@H]3CC=C4C[C@@H](O)CC[C@]4(C)[C@H]3CC[C@@]12C	inactive
CC#CCn1c(N2CCCC(N)C2)nc2c1c(=O)n(Cc1nc(C)c3ccccc3n1)c(=O)n2C (stereo unspecified)	inactive

— PubChem BioAssay (NCATS)
